Reference: PubChem BioAssay (NCATS)
Records with an inconclusive call do not appear. Active and inactive are the calls of the source. The call rests on the fitted dose curve; in most records, active means well fitted curve in the direction sought with a large enough effect; inconclusive means small, poorly fitted or top-dose-only effect, or another doubt; inactive means no such curve, though single readings can be large; an effect the other way counts as inactive or inconclusive.

What was measured:
HACAT = test: qHTS assay to identify novel small-molecules to repurpose for Merkel cell carcinoma treatment (AID 1296009); conditions: MCC and control cell lines, CellTiter-Glo viability, 72 h; at 44.8 µM (top of the series) unless noted; further: nearly all actives have a fitted effect of over 60% in size
How it was run: (§1)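 Cell viability, measured as CellTiter-Glo luminescence, was normalized between DMSO and no-cell wells. The cells had been exposed to 8- or 11-point compound dilutions for 72 hr at 37 degree celsius.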

NIH3T3 = test: as above; conditions: MCC and control cell lines, CellTiter-Glo viability, 72 h; at 44.8 µM (top of the series) unless noted
How it was run: as §1

C33A = test: Primary qHTS to identify gynecologic anti-cancer compounds using libraries of approved drugs and bioactive compounds (AID 1345084); conditions: Gynecologic cancer cell panel viability, ATPlite luminescence, 48 h; series mostly up to 57.5 µM; further: on the % scale 0 is the no-effect control and ±100 the full control effect; nearly all actives have a fitted effect of over 55% in size
How it was run: (§2)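 Cytotoxicity screen measuring ATP content by luciferase luminescence. Each compound is applied at five concentrations for 48 h at 37 C with 5% CO2.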

CAOV3 = test: as above; conditions: Gynecologic cancer cell panel viability, ATPlite luminescence, 48 h; series mostly up to 57.5 µM
How it was run: as §2

CASKI = test: as above; conditions: Gynecologic cancer cell panel viability, ATPlite luminescence, 48 h; series mostly up to 57.5 µM
How it was run: as §2

Es-2 = test: as above; conditions: Gynecologic cancer cell panel viability, ATPlite luminescence, 48 h; series mostly up to 57.5 µM
How it was run: as §2

HeLa = test: as above; conditions: Gynecologic cancer cell panel viability, ATPlite luminescence, 48 h; series mostly up to 57.5 µM
How it was run: as §2

Hek293T = test: as above; conditions: Gynecologic cancer cell panel viability, ATPlite luminescence, 48 h, control line for the selectivity index; series mostly up to 57.5 µM
How it was run: as §2

JEG-3 = test: as above; conditions: Gynecologic cancer cell panel viability, ATPlite luminescence, 48 h; series mostly up to 57.5 µM
How it was run: as §2

OV90 = test: as above; conditions: Gynecologic cancer cell panel viability, ATPlite luminescence, 48 h; series mostly up to 57.5 µM
How it was run: as §2

PA-1 = test: as above; conditions: Gynecologic cancer cell panel viability, ATPlite luminescence, 48 h; series mostly up to 57.5 µM
How it was run: as §2

SKOV3 = test: as above; conditions: Gynecologic cancer cell panel viability, ATPlite luminescence, 48 h; series mostly up to 57.5 µM
How it was run: as §2

Tov-21-G = test: as above; conditions: Gynecologic cancer cell panel viability, ATPlite luminescence, 48 h; series mostly up to 57.5 µM
How it was run: as §2

Tov112D = test: as above; conditions: Gynecologic cancer cell panel viability, ATPlite luminescence, 48 h; series mostly up to 57.5 µM
How it was run: as §2

CC1(C(=O)O)CCCC2(C)C3CCC4CC3(CCC12)CC4C(=O)O (configuration not stated)
inactive: outcome (HACAT) | outcome (NIH3T3) | Potency (C33A) | Potency (CAOV3) | outcome (CASKI) | Potency (Es-2) | Potency (HeLa) | Potency (Hek293T) | Potency (JEG-3) | Potency (OV90) | Potency (PA-1) | Potency (SKOV3) | Potency (Tov-21-G) | Potency (Tov112D)

Fc1ccc(-c2c3cccc(C(F)(F)F)c3nn2Cc2ccc(F)cc2Cl)cc1
inactive: outcome (HACAT) | outcome (NIH3T3) | Potency (C33A) | Potency (CAOV3) | outcome (CASKI) | Potency (Es-2) | Potency (HeLa) | Potency (Hek293T) | Potency (JEG-3) | Potency (OV90) | Potency (PA-1) | Potency (SKOV3) | Potency (Tov-21-G) | Potency (Tov112D)

C[C@@H]1O[C@@H](O[C@H]2[C@H](Oc3cc(O)c(C(=O)CCc4ccc(O)cc4)c(O)c3)O[C@H](CO)[C@@H](O)[C@@H]2O)[C@H](O)[C@H](O)[C@H]1O
inactive: outcome (HACAT) | outcome (NIH3T3) | Potency (C33A) | Potency (CAOV3) | outcome (CASKI) | Potency (Es-2) | Potency (HeLa) | Potency (Hek293T) | Potency (JEG-3) | Potency (OV90) | Potency (PA-1) | Potency (SKOV3) | Potency (Tov-21-G) | Potency (Tov112D)

N#Cc1cccc(-c2nc(-c3cccnc3)no2)c1
inactive: outcome (HACAT) inactive [at 17.4 µM] | outcome (NIH3T3) inactive [at 17.4 µM] | Potency (C33A) | Potency (CAOV3) | outcome (CASKI) | Potency (Es-2) | Potency (HeLa) | Potency (Hek293T) | Potency (JEG-3) | Potency (OV90) | Potency (PA-1) | Potency (SKOV3) | Potency (Tov-21-G) | Potency (Tov112D)

COc1cc(Nc2nc3ccccc3nc2NS(=O)(=O)c2cccc(NC(=O)c3ccc(C)c(OC)c3)c2)cc(OC)c1
inactive: outcome (HACAT) | outcome (NIH3T3) | Potency (C33A) | Potency (CAOV3) | outcome (CASKI) | Potency (Es-2) | Potency (HeLa) | Potency (Hek293T) | Potency (JEG-3) | Potency (OV90) | Potency (PA-1) | Potency (SKOV3) | Potency (Tov-21-G) | Potency (Tov112D)

CCC(C)C(=O)OC[C@H]1O[C@H](O[C@H]2O[C@H](CO)[C@@H](O)[C@H](O)[C@H]2O)[C@H](O)[C@@H](O)[C@@H]1O (some centres not stated)
inactive: outcome (HACAT) inactive [at 17.4 µM] | outcome (NIH3T3) inactive [at 17.4 µM] | Potency (C33A) | Potency (CAOV3) | outcome (CASKI) | Potency (Es-2) | Potency (HeLa) | Potency (Hek293T) | Potency (JEG-3) | Potency (OV90) | Potency (PA-1) | Potency (SKOV3) | Potency (Tov-21-G) | Potency (Tov112D)

CN1CCCC1Cc1c[nH]c2ccc(CCS(=O)(=O)c3ccccc3)cc12 (configuration not stated)
inactive: outcome (HACAT) | outcome (NIH3T3) | Potency (C33A) | Potency (CAOV3) | outcome (CASKI) | Potency (Es-2) | Potency (HeLa) | Potency (Hek293T) | Potency (JEG-3) | Potency (OV90) | Potency (PA-1) | Potency (SKOV3) | Potency (Tov-21-G) | Potency (Tov112D)

C/C(=C\C(=O)C[C@@]12C(=O)O[C@]3(C)CC[C@H]1C[C@H]23)C(N)=O
inactive: outcome (HACAT) | outcome (NIH3T3) | Potency (C33A) | Potency (CAOV3) | outcome (CASKI) | Potency (Es-2) | Potency (HeLa) | Potency (Hek293T) | Potency (JEG-3) | Potency (OV90) | Potency (PA-1) | Potency (SKOV3) | Potency (Tov-21-G) | Potency (Tov112D)

CC1(C)C[C@H](O)C[C@@]2(C)[C@H]1[C@H](O)C=C1COC(=O)[C@@]12O
inactive: outcome (HACAT) | outcome (NIH3T3) | Potency (C33A) | Potency (CAOV3) | outcome (CASKI) | Potency (Es-2) | Potency (HeLa) | Potency (Hek293T) | Potency (JEG-3) | Potency (OV90) | Potency (PA-1) | Potency (SKOV3) | Potency (Tov-21-G) | Potency (Tov112D)

C[C@]1(OC(=O)/C=C/c2ccc(O)cc2)C[C@@H](O)[C@]2(O)C=CO[C@@H](O[C@@H]3O[C@H](CO)[C@@H](O)[C@H](O)[C@H]3O)C12 (some centres not stated)
inactive: outcome (HACAT) inactive [at 17.4 µM] | outcome (NIH3T3) inactive [at 17.4 µM] | Potency (C33A) | Potency (CAOV3) | outcome (CASKI) | Potency (Es-2) | Potency (HeLa) | Potency (Hek293T) | Potency (JEG-3) | Potency (OV90) | Potency (PA-1) | Potency (SKOV3) | Potency (Tov-21-G) | Potency (Tov112D)

C[C@@]1(C(=O)O)CCC[C@@]2(C)C3=CC[C@H]4C[C@@]3(CC[C@H]12)CC4(O)CO (some centres not stated)
inactive: outcome (HACAT) | outcome (NIH3T3) | Potency (C33A) | Potency (CAOV3) | outcome (CASKI) | Potency (Es-2) | Potency (HeLa) | Potency (Hek293T) | Potency (JEG-3) | Potency (OV90) | Potency (PA-1) | Potency (SKOV3) | Potency (Tov-21-G) | Potency (Tov112D)

C[C@H](O)C(O)(C(=O)OCc1ccccc1NC(=O)CCC(N)C(=O)O)[C@H](C)O (some centres not stated)
inactive: outcome (HACAT) inactive [at 17.4 µM] | outcome (NIH3T3) inactive [at 17.4 µM] | Potency (C33A) | Potency (CAOV3) | outcome (CASKI) | Potency (Es-2) | Potency (HeLa) | Potency (Hek293T) | Potency (JEG-3) | Potency (OV90) | Potency (PA-1) | Potency (SKOV3) | Potency (Tov-21-G) | Potency (Tov112D)

CC[C@H](C)[C@H](NC(=O)[C@H](Cc1ccc(O)cc1)NC(=O)[C@@H](N)C(C)C)C(=O)N[C@@H](Cc1cnc[nH]1)C(=O)N1CCC[C@H]1C(=O)N[C@@H](Cc1ccccc1)C(=O)O
inactive: outcome (HACAT) inactive [at 4.96 µM] | outcome (NIH3T3) inactive [at 4.96 µM] | activity change, negative = cytotoxicity (C33A) 19.1% [at 6.55 µM] | activity change, negative = cytotoxicity (CAOV3) 20.7% [at 6.55 µM] | activity change, negative = cytotoxicity (CASKI) -0.165% [at 6.55 µM] | activity change, negative = cytotoxicity (Es-2) 0.0528% [at 6.55 µM] | activity change, negative = cytotoxicity (HeLa) 25.4% [at 6.55 µM] | activity change, negative = cytotoxicity (Hek293T) 1.27% [at 6.55 µM] | activity change, negative = cytotoxicity (JEG-3) 1.86% [at 6.55 µM] | activity change, negative = cytotoxicity (OV90) -1.9% [at 6.55 µM] | activity change, negative = cytotoxicity (PA-1) 4.28% [at 6.55 µM] | activity change, negative = cytotoxicity (SKOV3) 16.8% [at 6.55 µM] | activity change, negative = cytotoxicity (Tov-21-G) 1.06% [at 6.55 µM] | activity change, negative = cytotoxicity (Tov112D) 12.4% [at 6.55 µM]
